# Test results: PubChem BioAssay AID2315 (National Center for Advancing Translational Sciences (NCATS), 2010)
# The campaign covered roughly 290,000 compounds. About 27,000 (9.3%) were called active. Shown is part of a subset that was picked to be rich in actives. Unmarked numbers belong to inactive results. No stated cut-off is given here; in the data, active means inhibition mostly above about 28% (no sharp cut-off); inactive means mostly below about 43%.
# Assay: A qHTS for Small Molecule Inhibitors of Shiga Toxin; further: 0% is about no effect
# Settings: Vero cells, Shiga toxin protein synthesis inhibition reporter; at 38.7 µM, hits give high values
row,Structure (SMILES),inhibition
1,CCC1(CC)Cc2ccccc2-c2nc(CCl)[nH]c(=O)c21,-4.46%
2,Cc1cc(NC(=O)c2ccccc2C)no1,55.6% (active)
3,COc1cccc(NC(=S)NCc2ccco2)c1,-1.12%
4,COc1cc(NC(=O)NCC2CCN(Cc3ccc(C)cc3)CC2)cc(OC)c1OC,19.7%
5,O=C(CN1CCN(c2ccccn2)CC1)NCc1cccs1,-22.2%
6,COc1cc(CN2CCC(n3nccc3NC(=O)CCCc3ccccc3)CC2)ccc1O,7.77%
7,O=C(c1ccccc1)c1ccc(OC(=O)N2CCCC2)cc1,47.5% (active)
8,CCOC(=O)c1cc(C(=O)Nc2ccc(S(=O)(=O)Nc3ccc(OC)cc3)cc2)nn1C,5.33%
9,Cc1ccc(OCC(=O)Nc2ccc(N3CCN(C(=O)c4ccco4)CC3)cc2)c(C)c1,-6.09%
10,COc1ccc(/C=N\NC(=O)c2sc(N)nc2C)cc1OC,15.2%
11,COc1ccccc1-n1cnc2cc(C(=O)NCC3CCCO3)ccc21 (centres undefined),-4.06%
12,COc1ccc(CCN(C(=O)COc2ccccc2)c2nc(-c3ccccc3)cs2)cc1OC,-8.73%
13,O=C(Nc1cccc(C(=O)N2CCCC2)c1)c1ccccc1,-3.28%
14,OCc1ccc(OCCCOc2cccc3cccnc23)cc1,31.7%
15,COc1ccc(C(C)C)cc1S(=O)(=O)Nc1ncn[nH]1,-1.36%
16,CCOCCCn1c(SCC(=O)Nc2cc(OC)ccc2OC)nc2ccccc2c1=O,-1.05%
17,CC(=O)Cc1nsc(NC(=O)c2ccc(COc3ccc(C)cc3)o2)n1,-9.97%
18,CCn1c(SCC(=O)NC2CC2)nnc1-c1ccncc1,6.57%
19,O=C(CN1CCC(NC(=O)Nc2ccccc2)CC1)Nc1cccc([N+](=O)[O-])c1,-6.37%
20,Cc1cccc(C(=O)N2CCN(S(=O)(=O)N3CCCCC3)CC2)c1,12.6%
21,CCOC(=O)c1cc(C)nc(S(C)(=O)=O)c1C#N,47.2%
22,Cc1ccnc(N2CCCC(C(=O)NC3CC3)C2)n1 (centres undefined),-10.6%
23,COc1c(C(C)C)oc2cc3oc(=O)ccc3cc12,34%
24,Cc1ccc2[nH]c3c(=O)n(CC(=O)NCCc4ccc(Cl)cc4)ncc3c2c1,21.6%
25,CN1C(=O)/C(=N/OC(=O)c2ccccc2Br)c2ccccc21,-3.77%

row,Structure (SMILES),inhibition
1,O=C(CN1CCN(c2ccc(F)cc2)CC1)Nc1ccccc1,-6.95%
2,COc1ccccc1OCc1ccc(C(=O)N2CCN(C)CC2)o1,10.1%
3,CCOC(=O)CSc1nnc(-c2ccc([N+](=O)[O-])cc2)o1,7.13%
4,C/C(=N\Nc1ncc(Cl)cc1Cl)c1cccs1,101% (active)
5,OCCNc1nc(Nc2ccc(Cl)c(Cl)c2)nc2ccccc12,29.5%
6,COc1ccc(Cl)cc1NC(=O)CCS(=O)(=O)c1ccc(Br)cc1,-3.47%
7,Cc1ccc(C)c(N2CCN(S(=O)(=O)c3c(C)[nH]c(C)c3C(=O)N3CCCC3)CC2)c1,3.26%
8,CC(=O)c1ccc(S(=O)(=O)NCc2nnnn2-c2ccccc2)cc1,-2.55%
9,S=C1NC(c2ccccc2)=NCN1c1ccc(Br)cc1,29.2%
10,CCn1ccnc1CN(C)Cc1nc(-c2ccc3c(c2)OCO3)no1,50.1% (active)
11,Cc1ccc(SCC(=O)Nc2ccc3c(c2)OCCO3)cc1,77.1% (active)
12,O=C(NCc1ccco1)C(=O)c1cn(CC(=O)N2CCCCCC2)c2ccccc12,27.2%
13,Cc1ccc(CC(=O)Nc2cccc(C#N)c2)cc1,25.6%
14,Cc1ccc(-n2nc(C)c(/C=N/NC(=O)c3cccs3)c2Cl)cc1,41% (active)
15,CC(C)CNC(=S)NC(=O)c1ccc(Cl)cc1,90.8% (active)
16,CCCN1CCC(=O)N(C(CSc2ccc(C)cc2)Cc2ccccc2)CC1 (centres undefined),-8.43%
17,Cc1onc(-c2ccccc2Cl)c1C(=O)OCC(=O)c1ccccc1,71.6% (active)
18,Cc1ccc(NC(=O)Nc2nnc(-c3ccncc3)s2)cc1,-16.3%
19,Nc1cccc(CCc2nc3ccccc3[nH]2)c1,91.8% (active)
20,COc1ccc(N2CCN(S(=O)(=O)CCNC(=O)C34CC5CC(CC(C5)C3)C4)CC2)cc1,-1.41%
21,CCC(C)c1ccccc1NC(=O)CN(C)CC(=O)Nc1ccccc1SC (centres undefined),-5.67%
22,O=C(Nc1ccccc1)c1ccc2nsnc2c1,64.7% (active)
23,Cc1ccc(NC(=O)NCC(c2cccnc2)N2CCOCC2)cc1 (centres undefined),-5.81%
24,O=C(NCCc1csc(-c2ccccc2)n1)c1ccccc1F,40.5%
